Results: PubChem BioAssay AID434989 (The Scripps Research Institute Molecular Screening Center, 2010)
Among all 330,000 compounds or so, about 1,400 (0.42%) were called active.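 Rule for the calls: active = inhibition above its plate's threshold, mean inhibition of all tested compounds on the plate plus 3 SD (cut at about 37% in these data); inactive = the rest.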 This excerpt belongs to a sample that is enriched for actives.

target: Orexin/Hypocretin receptor type 1 (Homo sapiens) (UniProt O43613); test: OX1R (HCRTR1) antagonists, primary screen, fluorescence, CHO/OX1R cells, Fluo-8 calcium, orexin A (AID 434989); conditions: Fluo-8 calcium fluorescence, at 5 µM, stronger effect = higher value;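 note: 0% = orexin A challenge wells and 100% = SB-334867-A antagonist wells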
Sequence (O43613 whole entry, looked up): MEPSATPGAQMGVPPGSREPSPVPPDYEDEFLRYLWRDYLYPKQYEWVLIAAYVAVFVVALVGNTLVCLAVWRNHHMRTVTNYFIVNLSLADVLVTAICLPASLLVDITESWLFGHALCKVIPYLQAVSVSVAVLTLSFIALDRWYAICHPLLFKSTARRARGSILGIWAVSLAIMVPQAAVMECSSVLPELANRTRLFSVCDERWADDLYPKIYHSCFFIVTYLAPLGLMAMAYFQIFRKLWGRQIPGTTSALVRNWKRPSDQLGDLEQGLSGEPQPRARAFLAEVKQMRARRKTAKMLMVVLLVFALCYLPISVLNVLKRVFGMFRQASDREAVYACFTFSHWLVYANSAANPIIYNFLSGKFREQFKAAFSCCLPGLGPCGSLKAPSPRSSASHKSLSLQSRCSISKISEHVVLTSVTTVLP

Row | SMILES | inhibition
1 | O=C(CCC(=O)OCc1ccc(Cl)cc1)Nc1ccccc1 | -9.06% (inactive)
2 | Cc1noc(C)c1NC(=O)Nc1cccc2c1O[C@H](CN(C)S(=O)(=O)c1c(C)noc1C)[C@@H](C)CN([C@H](C)CO)C2=O | -19.7% (inactive)
3 | CN(C)CCNC(=O)c1[nH]nc2c1CCc1ccccc1-2 | -12% (inactive)
4 | Oc1c(Cl)cc(Cl)c(Cl)c1Cc1c(O)c(Cl)cc(Cl)c1Cl | 42.3% (active)
5 | O=C(NC(Cc1ccccc1)C(=O)N1CCCC(C(F)(F)F)C1)c1ccccc1 (stereo unspecified) | -34.6% (inactive)
6 | CC(NC(=O)COC(=O)CCC(=O)c1ccc(Cl)cc1)c1ccccc1 (stereo unspecified) | -2.79% (inactive)
7 | O=C(CC1SCCNC1=O)Nc1ccc(Cl)c(Cl)c1 (stereo unspecified) | -14.2% (inactive)
8 | CC(C)CC1NC(=O)c2cc(Cl)ccc2-n2c1nc1ccccc1c2=O (stereo unspecified) | -24.4% (inactive)
9 | COc1ccc(N2C(=O)c3cccc4cccc(c34)C2=O)nn1 | -17.9% (inactive)
10 | CCN1C[C@@H]2[C@@H]3C(=O)N(Cc4ccccc4)C(=O)[C@@H]3[C@](Cc3ccccc3)(C(=O)OC)N2C1=NC1CCCCC1 | -11.5% (inactive)
11 | Cc1c(CN2CC[C@@H](N3CCN(c4ccccn4)CC3)[C@H](O)C2)[nH]c2ccc(F)cc12 | -18.8% (inactive)
12 | C=CCn1c(SCC(=O)Nc2nc3ccccc3s2)nnc1-c1ccccc1O | 68% (active)
13 | CCN(CC)c1ccc(/C=N/NC(=O)CNC(=O)c2cccnc2)cc1 | -5.59% (inactive)
14 | CN(C)S(=O)(=O)c1ccc(N2CCCC2=O)c([N+](=O)[O-])c1 | -12.1% (inactive)
15 | O=C(NCC(=O)N1CCCC(C(F)(F)F)C1)c1ccccc1F (stereo unspecified) | 0.97% (inactive)
16 | Oc1ccc2ccccc2c1N=Nc1nccs1 | 61% (active)
17 | COc1ccc(CN2C(CC(=O)Nc3cccnc3)c3ccc(C(F)(F)F)cc3S2(=O)=O)cc1 (stereo unspecified) | -16.2% (inactive)
18 | CCN(CC)S(=O)(=O)c1ccc(N(C)CCc2ccc(OC)c(OC)c2)nc1 | -17% (inactive)
19 | CCOC(=O)Cn1c(=O)oc2cc(S(=O)(=O)N(C)Cc3ccco3)ccc21 | -12% (inactive)
20 | COc1ccc(NS(=O)(=O)c2ccc(C(=O)Nc3c(C)n(C)n(-c4ccccc4)c3=O)cc2)cc1 | 1.25% (inactive)
21 | CN(C(=O)COC(=O)Cc1ccccc1[N+](=O)[O-])C1CCS(=O)(=O)C1 (stereo unspecified) | 1.38% (inactive)

Row | SMILES | inhibition
22 | O=C(CSc1ncnc2sccc12)NC1CCS(=O)(=O)C1 (stereo unspecified) | -10.8% (inactive)
23 | Cc1ccccc1OCC(=O)Nc1ccc(N2CCN(C(=O)C(C)C)CC2)c(Cl)c1 | 47.2% (active)
24 | Fc1ccccc1-c1cc2cc3c(cc2cn1)OCO3 | 38.1% (inactive)
25 | CC(=O)N1CCCc2cc(S(=O)(=O)N3CCCC(C(=O)NCc4ccc(Cl)cc4)C3)ccc21 (stereo unspecified) | -22.5% (inactive)
26 | Cc1ccc(C(=O)OCc2nc(N)nc(Nc3ccccc3C)n2)cc1 | -15.1% (inactive)
27 | Cc1cc(-c2csc(N)n2)c(C)n1Cc1ccccc1 | -19.7% (inactive)
28 | O=C1C=C(c2ccc(Cl)cc2)C(=O)N1Nc1ccccc1 | 53.2% (active)
29 | C[C@H](CO)N1C[C@H](C)[C@H](CN(C)CC2CC2)Oc2ccc(NC(=O)CCN3CCOCC3)cc2C1=O | 7.19% (inactive)
30 | CCN(CC)S(=O)(=O)c1ccc(N2CCCC2)c(NC(=O)c2ccc([N+](=O)[O-])o2)c1 | 25.1% (inactive)
31 | COc1ccc(CNC(=O)C[C@H]2C[C@H](C(=O)N3CCOCC3)[C@@]3(CCC4CCCC4)c4[nH]c5ccc(Cl)cc5c4CCN3C2=O)cc1OC | 19.8% (inactive)
32 | COc1cccc(CC(=O)OCC(=O)NCc2ccc3c(c2)OCO3)c1 | -9.44% (inactive)
33 | Cc1ccc(O)c(NC(=S)NC(=O)COc2ccc(Br)cc2)c1 | 78.4% (active)
34 | Cc1cccn2c(=O)c(/C=C3\SC(=S)N(CC(C)C)C3=O)c(NCCCOC(C)C)nc12 | -8.49% (inactive)
35 | O=C(COC(=O)c1ccc(F)c(S(=O)(=O)N2CCOCC2)c1)NCc1ccc2c(c1)OCO2 | 4.89% (inactive)
36 | CC[C@]12c3[nH]c4ccc(Cl)cc4c3CCN1C(=O)[C@@H](CC(=O)NCCCOC)C[C@@H]2C(=O)N1CCN(C(=O)C2CC2)CC1 | -13.7% (inactive)
37 | O=C(Nc1nccs1)C1CCCN1S(=O)(=O)c1cccc2cccnc12 (stereo unspecified) | -11.2% (inactive)
38 | COC(=O)c1ccc(C)c(NC(=O)Cn2c(C)csc2=O)c1 | -20% (inactive)
39 | CC[C@]12c3[nH]c4ccc(Cl)cc4c3CCN1C(=O)[C@@H](CC(=O)NCCCOC)C[C@@H]2C(=O)N1CCN(C(=O)c2ccco2)CC1 | -0.28% (inactive)
40 | CC(=O)Nc1ccc(NC(=O)COC(=O)C2CCC(C(C)(C)C)CC2)cc1 (stereo unspecified) | -1.79% (inactive)
41 | CCCC(=O)NC(Nc1ccccc1OC)C(Cl)(Cl)Cl (stereo unspecified) | -0.68% (inactive)
42 | N#C/C(=C1\CCCN1)c1nc(-c2ccccc2)cs1 | 52.9% (active)

Row | SMILES | inhibition
43 | N#C/C(=C/c1ccc(N2CCCCC2)o1)C(=O)NCCc1c[nH]c2ccccc12 | 61.6% (active)
44 | CCC(C(=O)OCC(=O)Nc1ccc(C(=O)Nc2ccc(OC)cc2)cc1)c1ccccc1 (stereo unspecified) | -0.08% (inactive)
45 | CCCCNc1c(-c2ccc(OC)c(Sc3ccc(OC)cc3)c2)nc2ccc(Cl)cn12 | -30.4% (inactive)
46 | Cc1ccc(N2C(=O)N3[C@@H]4c5ccccc5OC[C@@H]4[C@@H](c4ccccc4)[C@@]3(C)C2=O)cc1 | -30.9% (inactive)
47 | CCN(CC(=O)Nc1ccccc1OC)C(=O)CC1CC2CCC1C2 (stereo unspecified) | -19.5% (inactive)
48 | CN(CC(=O)Nc1ccc(OC(F)F)cc1)S(=O)(=O)/C=C/c1ccccc1 | -20% (inactive)
49 | Cc1ccc(O)c(NC(=O)COc2cc(C)ccc2C)c1 | 2.38% (inactive)
50 | CCN(CC(=O)NC(C)C)C(=O)c1cc(S(=O)(=O)N2CCCCC2)ccc1N1CCCCC1 | -37.7% (inactive)
51 | COc1ccc(CNC(=O)COC(=O)C(CCSC)N2C(=O)c3ccccc3C2=O)cc1 (stereo unspecified) | -29.7% (inactive)
52 | COc1cccc(OCc2cc(C(=O)N3CCN(C(=O)c4ccco4)CC3)no2)c1 | -6.35% (inactive)
53 | COc1ccc(NC(=O)CNc2cc(S(=O)(=O)N3CCOCC3)ccc2N2CCOCC2)c(OC)c1 | -10.3% (inactive)
54 | CCN(CC)S(=O)(=O)c1ccc(N(C)Cc2cccc(OC)c2OC)nc1 | 39% (active)
55 | CC(C)(C)OC(=O)C[C@@H]1C/C=C\C[C@@H](CC(=O)NCCO)C(=O)N[C@H](Cc2c[nH]c3ccccc23)COC1=O | -10.6% (inactive)
56 | CCN(CC)C(=O)[C@H]1CC(CC(=O)NCc2ccco2)C(=O)N2CCc3c([nH]c4ccccc34)[C@]12C (stereo partly specified) | -11.1% (inactive)
57 | Cc1c(C(=O)Nc2cccc(S(=O)(=O)N3CCOCC3)c2)oc2ccccc12 | -3.24% (inactive)
58 | CCOc1ccccc1Nc1nnc(SCC(=O)NCC2CCCO2)s1 (stereo unspecified) | -22.1% (inactive)
59 | CC1(C)C[C@H]2C3=CCC4[C@@]5(C)CC[C@H](O)[C@](C)(CO)C5CC[C@@]4(C)[C@]3(C)C[C@@H](O)[C@@]2(CO)[C@@H](O)[C@@H]1O (stereo partly specified) | -0.97% (inactive)
60 | CC[C@@H](C)[C@@H]1CN([C@@H](C)CN2CCC[C@H]2CN2C(N)=NC[C@H]2C(C)C)C(=N)N1CCc1ccc(Cl)c(Cl)c1 | -14.1% (inactive)
61 | CC[C@]12c3[nH]c4ccc(OC)cc4c3CCN1C(=O)C(CC(=O)NCCN1CCOCC1)C[C@@H]2C(=O)N1CCN(C(=O)C2CC2)CC1 (stereo partly specified) | -6.98% (inactive)
62 | Nc1ncnc2c1ncn2[C@@H]1O[C@H](CNCc2cccn2-c2nccs2)[C@@H](O)[C@H]1O | -6.54% (inactive)
63 | Cc1ccc(NC(=O)c2ccc(Cl)nc2)cc1S(=O)(=O)N1CCOCC1 | -13.6% (inactive)

Row | SMILES | inhibition
64 | CN(C)C(=O)CCc1ccc2c3c([nH]c2c1)[C@]1(CCc2ccccc2)[C@@H](C(=O)N2CCCCC2)C[C@H](CC(=O)NCCC2=CCCCC2)C(=O)N1CC3 | -7.84% (inactive)
65 | CCCc1nc2c(c(=O)c3ccccc3n2C)c(=O)n1C1CCCCCC1 | 41.5% (active)
66 | CC(C)n1cnc2c(NCc3ccccc3)cc(N[C@@H](CO)Cc3ccccc3)cc21 | -6.91% (inactive)
67 | Cc1noc(C)c1NC(=O)Nc1ccc2c(c1)C(=O)N([C@H](C)CO)C[C@H](C)[C@@H](CN(C)C(=O)Nc1ccccc1)O2 | -4.54% (inactive)
68 | Cc1ccc(NC(=O)C2CCCN2S(=O)(=O)c2cccc3cccnc23)c(C)c1 (stereo unspecified) | -30.7% (inactive)
69 | O=C(CN1C(=O)NC2(CCCCCC2)C1=O)NCc1ccc(F)cc1 | -10.3% (inactive)
70 | NC(N)=N/N=C/c1ccc(OCc2ccc(Cl)cc2Cl)cc1 | 60% (active)
71 | CCCCCCCC(=O)NC(Nc1ccccc1OC)C(Cl)(Cl)Cl (stereo unspecified) | 51.6% (active)
72 | O=C(Nc1cccc(Br)c1)c1ccc2snnc2c1 | -1.56% (inactive)
73 | CN(c1ccccc1)c1ccc(/C=c2\s/c(=C(/C#N)C(=O)C(C)(C)C)n(Cc3ccco3)c2=O)cc1 | 42% (active)
74 | O=C(COC(=O)COc1cccc(F)c1)NCC1CCCCC1 | -16.8% (inactive)
75 | Cc1cc(-c2ccc(C)c(S(=O)(=O)NC(C)Cc3ccco3)c2)on1 (stereo unspecified) | 59.1% (active)
76 | COCCNC(=S)N/N=C/c1c(C)[nH]c2ccccc12 | -0.83% (inactive)
77 | COc1ccccc1N(CCOc1ccccc1)S(=O)(=O)c1ccccc1 | -0.89% (inactive)
78 | CC(=O)c1c(C)[nH]c(C(=O)COC(=O)c2cccs2)c1C | -11.4% (inactive)
79 | COc1cccc(C(=O)NNC(=O)c2cccc(F)c2)c1 | -14.5% (inactive)
80 | O=C(COC(=O)C1CCCO1)Nc1nc(-c2ccc(F)cc2)cs1 (stereo unspecified) | -7.58% (inactive)
81 | Oc1ccc(N=Nc2nccs2)c(O)c1 | -44.9% (inactive)
